Results filed as inconclusive are left out. Where a call stands in place of a potency, no number is given. Activity calls are given as the source filed them. The call rests on the fitted dose curve; in most records, active means well fitted inhibition curve with a large enough effect; inconclusive means small, poorly fitted or top-dose-only effect; inactive means flat fitted curve, though single readings scatter.

One assay deals with Phospholipid hydroperoxide glutathione peroxidase GPX4 (Homo sapiens) (UniProt P36969). The assay can be described thus: Primary qHTS Assay for Inhibitors of Recombinant Selenoprotein Glutathione Peroxidase 4 (GPX4) (AID 1845192). Further: nearly all actives have a fitted effect of over 65% in size. To be noted: recombinant GPX4, GR-coupled NADPH fluorescence, 15 min; series mostly up to 27.8 µM. In short, it runs like this: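 NADPH consumption followed by fluorescence at 340/450 nm, t=0 and after 15 min at room temperature. Reaction started with cumene hydroperoxide (0.5 mM final) after 30 min compound–GPX4 preincubation; final 200 nM GPX4, 100 nM GR, 1 mM GSH, 0.5 mM NADPH.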
Sequence of Phospholipid hydroperoxide glutathione peroxidase GPX4 (Homo sapiens) (P36969 whole entry, looked up): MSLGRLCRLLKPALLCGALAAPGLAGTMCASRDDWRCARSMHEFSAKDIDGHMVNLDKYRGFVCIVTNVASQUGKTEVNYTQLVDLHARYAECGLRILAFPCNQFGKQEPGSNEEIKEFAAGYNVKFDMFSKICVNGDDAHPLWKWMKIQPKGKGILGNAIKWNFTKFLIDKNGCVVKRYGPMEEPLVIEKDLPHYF
In the case of `O=C(/C=C/N1C[C@@H]2C[C@@H]1CN2c1ccccn1)c1ccccc1O`, the Potency result is “inactive”.

On to `CC1OC(O[C@@H]2[C@H](O)[C@@H](OC3OC(CO)C(O)C(O)C3O)[C@H](OC(=O)[C@]34CCC(C)(C)C[C@H]3C3=CCC5[C@@]6(C)CC[C@H](O[C@@H]7O[C@H](C(=O)O)[C@@H](O)[C@H](O[C@@H]8OC[C@@H](O)[C@H](O)[C@H]8O)[C@H]7O[C@@H]7O[C@H](CO)[C@H](O)[C@H](O)[C@H]7O)[C@@](C)(C=O)C6CC[C@@]5(C)[C@]3(C)C[C@H]4O)O[C@@H]2C)C(O)C(O)C1OC1OCC(O)C(O)C1O` (some centres not stated), for which the Potency entry was “inactive”.

For the compound `CC(=O)O[C@H]1[C@H](O[C@H]2CC[C@]34C[C@]35CC[C@]3(C)[C@@H]([C@@]6(C)CC[C@@H](C(C)(C)O)O6)[C@@H](O)C[C@@]3(C)[C@@H]5C[C@H](O[C@@H]3O[C@H](CO)[C@@H](O)[C@H](O)[C@H]3O)[C@H]4C2(C)C)OC[C@@H](OC(C)=O)[C@@H]1O`, the Potency result is “inactive”.

For `CC(C)N(CCCNC(=O)Nc1ccc(C(C)(C)C)cc1)C[C@H]1O[C@@H](n2ccc3c(N)ncnc32)[C@H](O)[C@@H]1O`, the Potency result is “inactive”.

Regarding `O=C(/C=C/c1ccc(O)c(O)c1)O[C@H]1[C@@H]2C=CO[C@@H](O[C@@H]3O[C@H](CO)[C@@H](O)[C@H](O)[C@H]3O)[C@@H]2[C@@]2(CO)O[C@@H]12`, the Potency entry was “inactive”.

Turning to `CC1(C)CCC2(C(=O)O)C(O)CC3(C)C(=CCC4C5(C)CCC(OC6OC(CO)C(O)C(O)C6OC6OC(CO)C(O)C(O)C6OC6OCC(O)(CO)C6O)C(C)(C)C5CCC43C)C2C1` (configuration not stated), the Potency result is “inactive”.

In the case of `CC1=C[C@H]2[C@@H](CC1=O)[C@H](C)C[C@H](O)[C@H]2C(C)C`, the Potency entry is “inactive”.

With `Cc1ccccc1NC(=O)Nc1ccc(CN2C(=O)N([C@@H](CC(C)C)C(=O)N[C@@H](CC(=O)O)c3ccccc3)C(=O)C2(C)C)cc1`, the Potency result was “inactive”.

Turning to `CC1CCCCCCCc2cc(O)cc(O)c2C(=O)O1` (configuration not stated), the Potency entry is “inactive”.

Take `C=C1CCC2C(C)(C)CC(O)CC2(C)C1CCC(C)CC(=O)O` (configuration not stated): the Potency entry was “inactive”.

With `C[C@@H](NC(=O)c1cc(C(=O)N[C@@H](Cc2ccccc2)[C@H](O)CNC2CC2)cc(N(C)S(C)(=O)=O)c1)c1ccccc1`, the Potency result was “inactive”.

In the case of `C=CC1(C)CC2CCC3C(C)(C(=O)O)CCCC3(C)C2=CC1=O` (configuration not stated), the Potency result was “inactive”.

With `CC1(C)OC(=O)C=C[C@@]2(C)C1CC(=O)[C@]1(C)C2CC[C@@]2(C)[C@H](c3ccoc3)OC(=O)[C@H]3O[C@]321` (some centres not stated), the Potency entry was “inactive”.

As for `COc1cc(O)cc(C)c1C(=O)OC1C(CO)OC(n2ccc(=O)[nH]c2=O)C1OC(C)=O` (configuration not stated), the Potency entry is “inactive”.

As to `CC1=CC(=O)CC(C)(C)C1CO[C@@H]1O[C@H](CO)[C@@H](O)[C@H](O)[C@H]1O` (some centres not stated), the Potency entry was “inactive”.

Regarding `C=C1CCC2[C@@](C)(C(=O)O)CCC[C@@]2(C)[C@@H]1CCc1ccoc1` (some centres not stated), the Potency result is “inactive”.

With `CC[C@@H](C)[C@H](N)C(=O)N1Cc2ccccc2C1`, the Potency result is “inactive”.

In the case of `COc1cc(C2Oc3c(OC)cc(CCCO)cc3C2CO)ccc1O` (configuration not stated), the Potency result was “inactive”.

In the case of `C=C1C(OC(C)=O)C(=O)C2C(C)(C)C(O)CCC2(C)C1CC(OC(C)=O)/C(C)=C/COC(C)=O` (configuration not stated), the Potency result is “inactive”.

Turning to `C/C(=C\CCC(C)C1CC(O)C2(C)C3CCC4C(C)(C)C(OC5OCC(O)C(O)C5O)CCC45CC35CC(O)C12C)C(=O)O` (configuration not stated), the Potency entry is “inactive”.

As to `CC1C2=CC(=O)OC2(O)CC2C1CCC1C(C)(C)CCC(O)C21C` (configuration not stated), the Potency result is “inactive”.

As to `CC(C)c1ccc2c(c1)C(=O)CC1C(C)(C(=O)O)CCCC21C` (configuration not stated), the Potency entry was “inactive”.

Consider `CC1(C)[C@@H]2CC=C(CO[C@@H]3O[C@H](CO[C@@H]4OC[C@H](O)[C@H](O)[C@H]4O)[C@@H](O)[C@H](O)[C@H]3O)[C@H]1C2`, for which the Potency entry was “inactive”.

In the case of `COc1ccc(CCC(=O)O)c(O[C@@H]2O[C@H](CO)[C@@H](O)[C@H](O)[C@H]2O)c1`, the Potency entry is “inactive”.

In the case of `Cc1ccc(-n2nc(C(C)(C)C)cc2NC(=O)Nc2cc(COc3cccnc3)[nH]n2)cc1`, the Potency entry was “inactive”.

In the case of `C=CC(C)(O)CC/C=C(\C)COC1O[C@H](CO)[C@@H](O)[C@H](O)[C@H]1O` (some centres not stated), the Potency entry was “inactive”.

`O=C(N[C@@H]1CC[C@@H](c2cccc(F)c2F)CN(CC(F)(F)F)C1=O)N1CCC(n2c(=O)[nH]c3ncccc32)CC1`: the Potency entry is “inactive”.

Take `CN1C(=O)N(c2cc(Cl)cc(Cl)c2)C(=O)[C@@]1(C)Cc1ccc(Br)cc1`: the Potency result is “inactive”.

The next assay addresses Luciferin 4-monooxygenase (Photinus pyralis) (UniProt P08659). As to the kind of experiment: Primary firefly luciferase (FLuc) qHTS assay for identification of artifact compounds. (AID 1845220). Further: nearly all actives have a fitted effect of over 60% in size. Further: potency means the concentration at half of the fitted maximal effect. Particulars: purified firefly luciferase, luminescence, 5 min; series mostly up to 54.1 µM. The essentials: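 Compounds sat 15 min at room temperature with 10 uM luciferin and 10 uM ATP (pH 7.6 Tris acetate). Firefly luciferase (10 nM final) was then added, and luminescence was read 5 min later. Data normalized to no-enzyme and DMSO controls were Hill-fitted.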
Background: qHTS replaces the single test concentration by a dilution series.
Turning to `C[C@@H]1O[C@@H](O[C@H]2[C@H](O)[C@@H](O)[C@H](OC(=O)[C@]34CCC(C)(C)C[C@H]3C3=CCC5[C@@]6(C)CC[C@H](O[C@@H]7O[C@H](C(=O)O)[C@@H](O)[C@H](O)[C@H]7O)C(C)(C)C6CC[C@@]5(C)[C@]3(C)CC4)O[C@@H]2CO)[C@H](O)[C@H](O)[C@H]1O` (some centres not stated), the activity change, negative = inhibition was -16.1% [at 11.6 µM] (inactive).

With `O=C(OC[C@H]1O[C@@H](Oc2ccccc2CO)[C@H](O)[C@@H](O)[C@@H]1O)c1ccccc1`, the Potency entry is “inactive”.

Regarding `COc1cc(O)cc2c1C(=O)OC(C)C2` (configuration not stated), the Potency entry was “inactive”.

For the compound `O=C(/C=C/C=C/c1ccc2c(c1)OCO2)N1CCCCC1`, the Potency was 10.7 µM (active).

Consider `COC(=O)C1=COC(O[C@@H]2O[C@H](CO)[C@@H](O)[C@H](O)[C@H]2O)/C(=C\COC(=O)/C=C/c2ccccc2)C1CC(=O)OCCc1ccc(O)cc1` (some centres not stated), for which the Potency result is “inactive”.

On to `CC1=C2CC3C(CCC3(C)O)C(C)(O)CC2OC1=O` (configuration not stated), for which the Potency result is “inactive”.

With `CC1=C(CO)CC(C(C)C2CCC3C4CC=C5CC(OC6OC(COC7OC(CO)C(O)C(O)C7O)C(O)C(O)C6O)CC(O)C5(C)C4CCC23C)OC1=O` (configuration not stated), the Potency result is “inactive”.

On to `C/C(=C\CO)CC/C=C(\C)C(=O)O[C@@H]1O[C@H](CO)[C@@H](O)[C@H](O)[C@H]1O`, for which the Potency entry was “inactive”.

In the case of `C[C@@H]1CCC2C(C)(C)[C@H](O)[C@H](O)C[C@]2(C)[C@@]12Cc1c(O)cc3c(c1O2)CN(CCCC(=O)O)C3=O` (some centres not stated), the Potency result is “inactive”.

As to `CC(=O)O[C@@H]1C(=O)C(C)=C(CCC(C)CC(=O)O)[C@@]2(C)CCCC(C)(C)C12` (some centres not stated), the Potency result is “inactive”.

Regarding `COc1cc(C(=O)OCC2=CCC3C(C(=O)O)=COC(O[C@@H]4O[C@H](CO)[C@@H](O)[C@H](O)[C@H]4O)C23)ccc1O` (some centres not stated), the Potency entry was “inactive”.

For `O=C(/C=C/N1C[C@@H]2C[C@@H]1CN2c1ccccn1)c1ccccc1O`, the Potency result is “inactive”.

In the case of `CC1OC(O[C@@H]2[C@H](O)[C@@H](OC3OC(CO)C(O)C(O)C3O)[C@H](OC(=O)[C@]34CCC(C)(C)C[C@H]3C3=CCC5[C@@]6(C)CC[C@H](O[C@@H]7O[C@H](C(=O)O)[C@@H](O)[C@H](O[C@@H]8OC[C@@H](O)[C@H](O)[C@H]8O)[C@H]7O[C@@H]7O[C@H](CO)[C@H](O)[C@H](O)[C@H]7O)[C@@](C)(C=O)C6CC[C@@]5(C)[C@]3(C)C[C@H]4O)O[C@@H]2C)C(O)C(O)C1OC1OCC(O)C(O)C1O` (some centres not stated), the activity change, negative = inhibition was 1.16% [at 6.45 µM] (inactive).

Take `CC(=O)O[C@H]1[C@H](O[C@H]2CC[C@]34C[C@]35CC[C@]3(C)[C@@H]([C@@]6(C)CC[C@@H](C(C)(C)O)O6)[C@@H](O)C[C@@]3(C)[C@@H]5C[C@H](O[C@@H]3O[C@H](CO)[C@@H](O)[C@H](O)[C@H]3O)[C@H]4C2(C)C)OC[C@@H](OC(C)=O)[C@@H]1O`: the Potency result was “inactive”.

Turning to `CC(C)N(CCCNC(=O)Nc1ccc(C(C)(C)C)cc1)C[C@H]1O[C@@H](n2ccc3c(N)ncnc32)[C@H](O)[C@@H]1O`, the Potency result is “inactive”.

As for `O=C(/C=C/c1ccc(O)c(O)c1)O[C@H]1[C@@H]2C=CO[C@@H](O[C@@H]3O[C@H](CO)[C@@H](O)[C@H](O)[C@H]3O)[C@@H]2[C@@]2(CO)O[C@@H]12`, the Potency entry was “inactive”.

For `CC1(C)CCC2(C(=O)O)C(O)CC3(C)C(=CCC4C5(C)CCC(OC6OC(CO)C(O)C(O)C6OC6OC(CO)C(O)C(O)C6OC6OCC(O)(CO)C6O)C(C)(C)C5CCC43C)C2C1` (configuration not stated), the outcome is “inactive [at 11.6 µM]”.

As to `CC1=C[C@H]2[C@@H](CC1=O)[C@H](C)C[C@H](O)[C@H]2C(C)C`, the Potency entry was “inactive”.

For the compound `Cc1ccccc1NC(=O)Nc1ccc(CN2C(=O)N([C@@H](CC(C)C)C(=O)N[C@@H](CC(=O)O)c3ccccc3)C(=O)C2(C)C)cc1`, the Potency result was “inactive”.

With `CC1CCCCCCCc2cc(O)cc(O)c2C(=O)O1` (configuration not stated), the Potency entry is “inactive”.

`C=C1CCC2C(C)(C)CC(O)CC2(C)C1CCC(C)CC(=O)O` (configuration not stated): the Potency result was “inactive”.

With `C[C@@H](NC(=O)c1cc(C(=O)N[C@@H](Cc2ccccc2)[C@H](O)CNC2CC2)cc(N(C)S(C)(=O)=O)c1)c1ccccc1`, the Potency entry was “inactive”.

Consider `C=CC1(C)CC2CCC3C(C)(C(=O)O)CCCC3(C)C2=CC1=O` (configuration not stated), for which the Potency result is “inactive”.

Consider `CC1(C)OC(=O)C=C[C@@]2(C)C1CC(=O)[C@]1(C)C2CC[C@@]2(C)[C@H](c3ccoc3)OC(=O)[C@H]3O[C@]321` (some centres not stated), for which the Potency entry is “inactive”.

For the compound `COc1cc(O)cc(C)c1C(=O)OC1C(CO)OC(n2ccc(=O)[nH]c2=O)C1OC(C)=O` (configuration not stated), the Potency entry is “inactive”.

Turning to `CC1=CC(=O)CC(C)(C)C1CO[C@@H]1O[C@H](CO)[C@@H](O)[C@H](O)[C@H]1O` (some centres not stated), the Potency entry was “inactive”.

As to `C=C1CCC2[C@@](C)(C(=O)O)CCC[C@@]2(C)[C@@H]1CCc1ccoc1` (some centres not stated), the Potency entry was “inactive”.

Turning to `CC[C@@H](C)[C@H](N)C(=O)N1Cc2ccccc2C1`, the Potency result was “inactive”.

For the compound `COc1cc(C2Oc3c(OC)cc(CCCO)cc3C2CO)ccc1O` (configuration not stated), the Potency result is “inactive”.

For `C=C1C(OC(C)=O)C(=O)C2C(C)(C)C(O)CCC2(C)C1CC(OC(C)=O)/C(C)=C/COC(C)=O` (configuration not stated), the Potency entry is “inactive”.

In the case of `C/C(=C\CCC(C)C1CC(O)C2(C)C3CCC4C(C)(C)C(OC5OCC(O)C(O)C5O)CCC45CC35CC(O)C12C)C(=O)O` (configuration not stated), the Potency result was “inactive”.

For `CC1C2=CC(=O)OC2(O)CC2C1CCC1C(C)(C)CCC(O)C21C` (configuration not stated), the Potency result is “inactive”.

As for `CC(C)c1ccc2c(c1)C(=O)CC1C(C)(C(=O)O)CCCC21C` (configuration not stated), the Potency result is “inactive”.

On to `CC1(C)[C@@H]2CC=C(CO[C@@H]3O[C@H](CO[C@@H]4OC[C@H](O)[C@H](O)[C@H]4O)[C@@H](O)[C@H](O)[C@H]3O)[C@H]1C2`, for which the Potency entry is “inactive”.
